# From PubChem BioAssay
# “And” between values parts separate entries of the source, which are not always exact repeats. Equal entries are not always repeated. The source made the active and inactive calls. Unless noted, no stated cut-off is given here; in the data, active means inhibition above about 80%; inactive means the rest.
# What was measured:
# [1] = growth inhibition, single agents and combos, HTB85, cell-based, BGB or cisplatin IC20 combos, synergistic combos for chromothripsis tumors (AID 1671453); settings: HTB85 osteosarcoma cells, drug combinations, stronger effect = higher value;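 further: cells exposed for 96 hours before readout; 0% = vehicle DMSO and 100% = high DMSO killing control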
# [2] = growth inhibition, single agents and combos, CRL2098, cell-based, BGB or cisplatin IC20 combos, synergistic combos for chromothripsis tumors (AID 1671454); settings: CRL2098 osteosarcoma cells, drug combinations, stronger effect = higher value;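 further: cells exposed for 96 h before readout; 0% = vehicle DMSO and 100% = killing by high DMSO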
# [3] = growth inhibition, single agents and combos, HD-MB03, cell-based, BGB or cisplatin IC20 combos, synergistic combos for chromothripsis tumors (AID 1671455; in the data active means inhibition above about 83%;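 further: 0% = vehicle DMSO and 100% = high DMSO as cytotoxic control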); settings: HD-MB03 medulloblastoma cells, stronger effect = higher value
# [4] = growth inhibition, single agents and combos, UWB1.289, cell-based, BGB or cisplatin combos, synergistic combos for chromothripsis tumors (AID 1671456); settings: UWB1.289 ovarian carcinoma cells, stronger effect = higher value;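 further: cells exposed to compound for four days; 0% = vehicle DMSO and 100% = killing by high DMSO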
# [5] = growth inhibition, single agents and combos, LFS_MB_2R, cell-based, cisplatin combos, synergistic combos for chromothripsis tumors (AID 1671457); settings: LFS_MB_2R medulloblastoma cells, stronger effect = higher value;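 further: cells exposed to compound for four days before readout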
# [6] = growth inhibition, MDA-MB-436, cell-based, BGB or cisplatin combos, synergistic combos for chromothripsis tumors (AID 1671458; call rule not given here;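 further: cells exposed for 96 hours; 0% = vehicle DMSO and 100% = killing by high DMSO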); settings: MDA-MB-436 breast carcinoma growth inhibition, drug combinations, stronger effect = higher value
# [7] = UWB1.289_BRCA1 ovarian cancer growth, cell-based, BGB or cisplatin combinations (AID 1671459); settings: UWB1.289 BRCA1 ovarian carcinoma, drug combinations, stronger effect = higher value
# [8] = drug combination toxicity in non-malignant astrocytes – cell-based, BGB or cisplatin IC20 combos, cytotoxicity control for chromothriptic childhood tumor combination screen (AID 1671460); settings: Human astrocytes, viability inhibition, drug combinations, at 0.5 µM, stronger effect = higher value;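 further: cells exposed to compounds for 96 hours before viability readout; 0% = vehicle and 100% = killing control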
# [9] = BT084 cell growth, single and combined drugs, ICGC_MB145, cisplatin and BGB IC40 combos (AID 1671461); settings: BT084 medulloblastoma cells, drug combinations, stronger effect = higher value;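 further: cells exposed to drugs for 96 hours; 0% = vehicle DMSO and 100% = high DMSO full killing control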
# [10] = RCMB18 cell growth, single agent and combined, cisplatin and BGB IC40 combos (AID 1671462); settings: RCMB18 medulloblastoma cells, stronger effect = higher value;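 further: cells exposed to compound for four days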
# [11] = CRL1545 cell growth, single agent and combined, cisplatin and BGB IC20 combos (AID 1671464); settings: CRL1545 osteosarcoma cells, stronger effect = higher value;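 further: cells exposed to compound for 96 hours before readout; 0% = vehicle DMSO and 100% = high DMSO killing control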
# [12] = target: NAD(+) hydrolase SARM1 (Homo sapiens) (UniProt Q6SZW1); assay: blocking NAD cleavage by SARM1 SAM-TIR – cell lysate, NAD-Glo luminescence (AID 1508614;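 active means compound whose remaining NAD level is above about 45 nM, limit read from the data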); settings: SAM-TIR HEK293T lysate NADase, at 1 µM, stronger effect = higher value
# [13] = galactose survival enhancers in mitochondrial complex I cybrids – cell-based, galactose medium, ATP luminescence, primary screen (AID 1645843;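 active means z-score of at least 1.8 in each of two replicates, scored against plate mean and spread of sample wells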;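 further: positive z means more ATP and so rescue of galactose-driven cybrid death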); settings: complex I mutant cybrid cells, 72 h, stronger effect = higher value
# [14] = target: Mitogen-activated protein kinase 7 (Homo sapiens) (UniProt Q13164); assay: Gal4-ERK5 driven luciferase induction – cell-based, HTS, primary screen (AID 1508626;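 active means luciferase signal above three times the same-plate solvent-only control wells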;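 further: luciferase driven by Gal4-ERK5 fusion binding five Gal4 sites before minimal TATA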); settings: HeLa Gal4-ERK5 transactivation, 18 h, at 5 µM, stronger effect = higher value
# [15] = measured here: combination with cisplatin, at 0.5 µM
# Mitogen-activated protein kinase 7 (Homo sapiens), sequence (Q13164 whole entry, looked up, the tested form may be a part): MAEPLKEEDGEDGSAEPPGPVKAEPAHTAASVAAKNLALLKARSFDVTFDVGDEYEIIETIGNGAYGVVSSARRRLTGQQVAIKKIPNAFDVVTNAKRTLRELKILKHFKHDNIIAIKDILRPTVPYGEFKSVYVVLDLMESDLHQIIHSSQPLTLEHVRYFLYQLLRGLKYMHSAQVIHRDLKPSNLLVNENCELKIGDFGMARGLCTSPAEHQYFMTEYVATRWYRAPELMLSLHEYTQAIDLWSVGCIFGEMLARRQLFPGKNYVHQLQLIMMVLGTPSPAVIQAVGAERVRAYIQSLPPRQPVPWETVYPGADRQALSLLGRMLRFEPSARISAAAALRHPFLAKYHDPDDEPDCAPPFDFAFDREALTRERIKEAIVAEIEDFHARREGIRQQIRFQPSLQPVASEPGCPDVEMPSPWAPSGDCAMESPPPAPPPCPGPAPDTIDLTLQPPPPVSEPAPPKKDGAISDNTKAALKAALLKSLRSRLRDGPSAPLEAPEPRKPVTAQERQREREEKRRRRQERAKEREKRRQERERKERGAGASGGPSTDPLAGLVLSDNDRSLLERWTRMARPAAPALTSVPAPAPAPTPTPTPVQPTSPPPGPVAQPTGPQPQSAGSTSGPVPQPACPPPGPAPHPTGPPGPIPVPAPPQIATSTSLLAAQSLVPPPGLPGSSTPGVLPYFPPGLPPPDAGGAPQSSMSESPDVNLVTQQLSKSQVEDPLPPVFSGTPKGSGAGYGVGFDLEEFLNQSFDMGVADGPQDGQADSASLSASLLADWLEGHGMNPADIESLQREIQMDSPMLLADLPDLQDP
# NAD(+) hydrolase SARM1 (Homo sapiens), sequence (Q6SZW1 whole entry, looked up): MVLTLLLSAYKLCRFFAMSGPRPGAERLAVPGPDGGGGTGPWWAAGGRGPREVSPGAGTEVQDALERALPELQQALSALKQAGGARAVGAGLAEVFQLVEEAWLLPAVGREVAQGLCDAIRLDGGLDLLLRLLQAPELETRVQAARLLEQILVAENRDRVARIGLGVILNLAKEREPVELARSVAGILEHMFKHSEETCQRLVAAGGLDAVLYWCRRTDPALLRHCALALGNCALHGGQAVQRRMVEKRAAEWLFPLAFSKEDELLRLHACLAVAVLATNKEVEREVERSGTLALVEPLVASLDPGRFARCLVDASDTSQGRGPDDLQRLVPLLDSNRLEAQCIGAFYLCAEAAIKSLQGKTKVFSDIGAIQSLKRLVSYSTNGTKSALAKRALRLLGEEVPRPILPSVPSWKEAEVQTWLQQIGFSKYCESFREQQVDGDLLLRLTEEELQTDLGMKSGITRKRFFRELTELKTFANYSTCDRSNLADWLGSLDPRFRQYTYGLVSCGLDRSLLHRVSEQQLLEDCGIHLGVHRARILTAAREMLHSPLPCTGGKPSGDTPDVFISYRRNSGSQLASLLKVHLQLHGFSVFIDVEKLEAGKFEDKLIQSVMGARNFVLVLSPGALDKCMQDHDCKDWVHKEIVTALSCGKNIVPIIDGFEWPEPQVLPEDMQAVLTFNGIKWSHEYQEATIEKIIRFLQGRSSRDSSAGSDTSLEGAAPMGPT
compound,measurement,setting,value
CN(C)/N=N/c1nc[nH]c1C(N)=O,inhibition,"[1]; measured here: with cisplatin IC20, at 0.5 µM",-17.3% and -45.8%
same,inhibition,"[1]; measured here: with cisplatin IC20, at 5 µM",-16% and -61.7%
same,inhibition,"[1]; single agent, at 5 µM",-8.44% and -20.4%
same,inhibition,[2]; at 0.5 µM,-3.56% (inactive) and -92.1% (inactive)
same,inhibition,"[2]; measured here: combination with BGB at IC20, at 0.5 µM",-50.1% and -47.1%
same,inhibition,"[2]; measured here: combination with cisplatin at IC20, at 0.5 µM",34.4% and -173%
same,inhibition,[3]; at 0.5 µM,0.8% (inactive) and -6.95% (inactive)
same,inhibition,"[3]; measured here: combo with BGB at IC20, at 0.5 µM",4.98% and -8.86%
same,inhibition,"[3]; measured here: combo with cisplatin at IC20, at 0.5 µM",-6.17% and -0.723%
same,inhibition,[4]; at 0.5 µM,18.9% (inactive) and 3.21% (inactive)
same,inhibition,"[4]; measured here: inhibition with BGB combination, at 0.05 µM",0.064% and -13.3%
same,inhibition,"[4]; measured here: inhibition with cisplatin combination, at 0.05 µM",3.6% and -43.6%
same,inhibition,[5]; at 0.5 µM,10.1% (inactive) and -20.6% (inactive)
same,inhibition,[5]; [15],14.2% and -25.1%
same,inhibition,"[5]; measured here: combination with cisplatin, at 5 µM",-36.9% and -16%
same,inhibition,[6]; at 0.5 µM,1.6% (inactive) and -18.5% (inactive)
same,inhibition,"[6]; measured here: BGB combination, at 0.5 µM",7.15% and -18%
same,inhibition,"[6]; measured here: BGB combination, at 5 µM",1.32% and -19%
same,inhibition,"[6]; measured here: cisplatin combination, at 0.5 µM",0.111% and -24.2%
same,inhibition,"[6]; measured here: cisplatin combination, at 5 µM",-5.49% and -14.5%
same,inhibition,"[7]; BGB combination, concentration series, at 5 µM",47.3% and 36.9%
same,inhibition,[7]; at 0.5 µM,15.9% (inactive) and 4.03% (inactive)
same,inhibition,"[7]; cisplatin combination, concentration series, at 5 µM",53.7% and 25.2%
same,inhibition,[8],-0.79% (inactive) and 0.55% (inactive)
same,inhibition,[8]; measured here: combo with BGB IC20,-3.87% and 2.32%
same,inhibition,[8]; measured here: combo with cisplatin IC20,-4.67% and -1.77%
same,inhibition,[9]; at 0.5 µM,-1.62% (inactive) and -14.7% (inactive)
same,inhibition,"[9]; cisplatin combination, at 0.5 µM",-8.23% and -62.9%
same,inhibition,"[9]; cisplatin combination, at 5 µM",1.87% and -8.42%
same,inhibition,"[9]; measured here: BGB IC40 combination 0.05 uM, at 0.05 µM",46.6% and -5.42%
same,inhibition,"[9]; single agent, at 5 µM",-9.68% and -13.7%
same,inhibition,[10]; at 0.5 µM,-1.34% (inactive) and -9.83% (inactive)
same,inhibition,"[10]; cisplatin combo, at 5 µM",6.92% and -42.9%
same,inhibition,"[10]; measured here: BGB IC40 combination, at 0.05 µM",-11.2% and -7.61%
same,inhibition,[10]; [15],10.1% and -9.31%
same,inhibition,"[10]; single agent, at 5 µM",3.33% and -8.99%
same,inhibition,[11]; at 0.5 µM,-2.87% (inactive) and -54.9% (inactive)
same,inhibition,"[11]; measured here: with BGB IC20 combination, at 0.5 µM",-14.8% and -42.6%
same,inhibition,"[11]; measured here: with cisplatin IC20 combination, at 0.5 µM",0.906% and -63.6%
same,inhibition,"[11]; single agent, at 0.05 µM",-1.35% and -67.8%
same,inhibition,"[11]; single agent, at 5 µM",10.4% and -50.2%
COC(=O)Nc1nc2ccc(S(=O)c3ccccc3)cc2[nH]1 (centres undefined),remaining NAD,[12],10 nM (inactive)
same,z-score,[13],-0.185 (inactive)
CCN1CCC[C@H]1CNC(=O)c1c(O)c(Cl)cc(Cl)c1OC,z-score,[13],0.525 (inactive) and -0.165 (inactive) and 0.41 (inactive)
O=C1CC2(CCCC2)CC(=O)N1CCNCC1COc2ccccc2O1 (centres undefined),z-score,[13],0.655 (inactive) and -0.78 (inactive)
CNCCCCOc1ccccc1Cc1ccccc1,z-score,[13],-1.31 (inactive) and -0.275 (inactive)
Cc1cc2c(C(C)C)c(O)c(O)c(C=O)c2c(O)c1-c1c(C)cc2c(C(C)C)c(O)c(O)c(C=O)c2c1O,luciferase signal,[14],28 AU (inactive)
same,z-score,[13],-1.29 (inactive) and -0.705 (inactive)
NC/C=C/C(=O)O,luciferase signal,[14],96 AU (inactive)
same,z-score,[13],0.575 (inactive)
NS(=O)(=O)c1cc2c(cc1Cl)NC(C1CC3C=CC1C3)NS2(=O)=O (centres undefined),luciferase signal,[14],84 AU (inactive)
same,z-score,[13],0.71 (inactive) and 0.55 (inactive)
Nc1c2c(nc3c1CCC3)CCCC2,z-score,[13],-0.465 (inactive)
CCCCCCCCCCCCCCCCCCOCC(O)CO (centres undefined),luciferase signal,[14],152 AU (inactive)
